# Reference: the OligoGym collection
# Target: AADACL3
# Assay: pooled miR-30 sensor sort-seq; sequence = guide strand
# Details: shRNA
row,Sequence,sensor-assay potency score (higher = more potent)
1,TATGCTTAGGTAACTTGCGGTA,-0.306
2,TTTCATGATGACCTCTTGCCAG,-1.07
3,TTTTCTTGTACAACAGTGAATT,-1.64
4,TAGATCAGGATCTGAGCCCGGA,0.297
5,TTATGCTTAGGTAACTTGCGGT,0.0464
6,TACAACAGTGAATTGTCCCGGA,0.727
7,TTCATGATGACCTCTTGCCAGG,-1.37
8,TTGTTGACAAACCACTGCGGCT,-1.56
9,ATCCGTGACCACAACATCGGGA,0.0942
10,TAGCAGATGAAACTCCAGGTGA,-0.205
11,TTACTTCCAAGTAAGCAGCTTC,0.308
12,TATGTCATCTTCTGCAATCAGG,-1.03

# Target: AATK
# Assay: as above
# Details: shRNA
row,Sequence,sensor-assay potency score (higher = more potent)
1,TCGGTAGGGATTCTTCTCGTTG,-0.77
2,AACTGCATCACCTCGTACCAGC,-1.29
3,TAGCTCATCCTCGCCAGTCAGC,-1.1
